BL2 CD40 inh: CD40 pathway inhibition in BL2 cells. BL2 NF-kB luciferase reporter, CD40L-induced, 4 h. 83,000 compounds, 0.94% hits. AID 1053188. inhibition, % at 10 µM;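 active = mean inhibition of at least 50% with a set share of replicates also reaching that level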;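 also: 0% = neutral control wells and 100% = IKK inhibitor VII at 50 µM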
Numbers without * were called inactive; [ ] = dose if it differs, or a comment. The full list was thinned out, with hits kept by preference.

SMILES | BL2 CD40 inh
O=C(NCCN1CCCC1)[C@@H]1[C@@H](CO)[C@@H]2Cn3c(cccc3=O)[C@@H]2N1Cc1ccccn1 | 3[25 µM]
COCC(=O)N1CC2(CCN(Cc3ccccc3)CC2)c2c([nH]c3cc(OC)ccc23)[C@H]1CO | -19[25 µM]
N#Cc1ccc(-c2ccc(C3[C@@H]4CN(C(=O)C5CCCC5)C[C@H]3N4)cc2)cc1 (some centres undefined) | 3
O=C(CCN1CCCCC1)N[C@H]1CC[C@@H](CCn2cc(-c3cccc(F)c3)nn2)O[C@H]1CO | 5[25 µM]
Nc1ccc(S(N)(=O)=O)cc1N | -45
CNC(=O)OCc1nc(SSC(C)(C)C)n(C)c1COC(=O)NC | 96*
CC(C)NC(=O)Nc1ccc2c(c1)CC(=O)N(C)C[C@H](C)[C@H](CN(C)C)O2 | -3
Cc1noc(C)c1S(=O)(=O)N(C)C[C@H]1OCCCC[C@H](C)Oc2ccc(NC(=O)CCC(F)(F)F)cc2C(=O)N([C@H](C)CO)C[C@@H]1C | 9[25 µM]
O=C(N[C@H]1CC[C@H](CCn2cc(-c3ccccc3F)nn2)O[C@H]1CO)c1ccc2c(c1)OCO2 | 7[25 µM]
O=C(C[C@@H]1CC[C@@H]2[C@H](COC[C@H](O)CN2S(=O)(=O)c2cccc(Cl)c2)O1)N1CCOCC1 | 0[25 µM]
O=C(/C=C/c1ccc2c(c1)OCO2)c1ccccn1 | -87
N#C[C@@H]1[C@H](c2ccccc2)[C@@H](CO)N1C(=O)CN1CCOCC1 | -4[25 µM]
CN(C)CC(=O)N1[C@@H]2c3ccc(-c4ccccc4)c(=O)n3C[C@H]1[C@H](CO)[C@H]2C(=O)N1CCOCC1 | -7[25 µM]
O=C(CN1CCOCC1)N1CC2(C1)[C@H](c1ccccc1)[C@H](CO)N2Cc1cccc(F)c1 | 5[25 µM]
N#C[C@@H]1[C@H](c2ccc(C#Cc3ccccc3F)cc2)[C@H](CO)N1C(=O)C1CC1 | 35[25 µM]
Fc1ccc(NC2=NCCCCC2)cc1 | 8
COc1ccc(C#Cc2ccc([C@H]3[C@H]4CN(C(=O)c5ccncc5)CCCCN4[C@H]3CO)cc2)cc1 | 53*[25 µM]
C[C@@H]1CCCCO[C@@H](CN(C)Cc2ccc(C(F)(F)F)cc2)[C@H](C)CN([C@@H](C)CO)C(=O)c2cc(NC(=O)Nc3cccc4ccccc34)ccc2O1 | 10[25 µM]
O=C(C[C@@H]1C[C@H]2c3cc(NC(=O)Nc4ccccc4)ccc3O[C@H]2[C@H](CO)O1)NCc1ccccc1 | -7[25 µM]
O=C(Cc1ccccn1)N1CC(=O)N2[C@H](CO)[C@@H](c3ccc(C#CCC4CCCC4)cc3)[C@@H]2C1 | 2[25 µM]
Cc1cc(C(=O)NCCC(c2ccccc2)c2ccccc2)c(C)o1 | 80*
C[C@@H]1CN([C@H](C)CO)C(=O)c2c(c3ccccc3n2C)-c2ccccc2CO[C@H]1CN(C)S(=O)(=O)c1ccccc1 | 19
COc1ccc(C#Cc2ccc3c(c2)[C@@H]2[C@@H](CCN2C(=O)C2CC2)[C@@H](CO)N3)cc1 | -24
C[C@H]1CN([C@@H](C)CO)C(=O)c2c(c3ccccc3n2C)-c2ccccc2CO[C@@H]1CN(C)Cc1ccc(C(F)(F)F)cc1 | 15
O=S(=O)(Cc1ccccc1)N1C[C@@H]2N[C@H](C1)C2c1ccc(-c2ccccc2)cc1 (some centres undefined) | 0
SMILES | BL2 CD40 inh
O=C(C1CCC1)N1CC[C@@H]2[C@H](CO)Nc3ccc(Br)cc3[C@@H]21 | -26
CS(=O)(=O)c1ccc(C(=O)OCC(=O)NC(=O)C2CCCCC2)cc1[N+](=O)[O-] | 85*
COC(=O)C1=C(C(=O)OC)C(C(=O)OC)C(C(=O)OC)C(C(=O)OC)(C(=O)OC)C(C(=O)OC)=C1C(=O)OC (centres undefined) | 75*
CC(=O)OC1C(=O)C2(C)C(O)CC3OCC3(OC(C)=O)C2C(OC(=O)c2ccccc2)C2(O)CC(OC(=O)C(O)C(NC(=O)c3ccccc3)c3ccccc3)C(C)=C1C2(C)C (centres undefined) | 4[25 µM]
C/C=C/c1ccc([C@H]2[C@@H](CO)N(C(=O)CC)[C@@H]2CNC(=O)c2ccncc2)cc1 | 5[25 µM]
c1ccc(-c2nc(NCc3ccco3)c3ccccc3n2)nc1 | 53*
OC(CCN1CCC2CCC(C2)C1)c1ccc(Br)cc1 (centres undefined) | 9
Cc1ccc(S(=O)(=O)Nc2ccc3c(c2)C(=O)N([C@@H](C)CO)C[C@H](C)[C@@H](CN(C)S(=O)(=O)c2cccs2)OCCCC[C@H](C)O3)cc1 | 29[25 µM]
C[C@@H]1CN([C@@H](C)CO)C(=O)c2c(c3ccccc3n2C)-c2ccccc2CO[C@@H]1CN(C)CC1CC1 | -1
CCN(CC)CCCNS(=O)(=O)c1ccc(OC)cc1 | 3
COc1ccc(C(=O)ON=C2CCN(C)CC2)cc1 | 11
COc1ccccc1C#Cc1ccc([C@@H]2[C@@H](C#N)N(C(=O)C3CC3)[C@H]2CO)cc1 | -5
CCn1c2ccccc2nc2cc3c(cc21)c(Cl)c(=O)c1ccccc13 | 90*
O=c1cc(-c2ccc(O)cc2)oc2ccc3ccccc3c12 | 102*
CCCC(=O)Nc1nc2ccc(OC)cc2s1 | -59
COc1cccc(NC(=O)C[C@H]2CC[C@H]3[C@H](COc4ccc(NC(=O)C5CCCC5)cc4C(=O)N3C)O2)c1 | 12
C[C@H](CO)N1C[C@H](C)[C@H](CN(C)Cc2ccc(C(F)(F)F)cc2)OCc2ccccc2-c2ccccc2C1=O | 15
COc1cccc(NC(=O)N(C)C[C@@H]2OCc3ccccc3-c3c(n(C)c4ccccc34)C(=O)N([C@H](C)CO)C[C@@H]2C)c1 | -2
N#C[C@@H]1[C@H](c2ccc(C#Cc3ccc(F)cc3)cc2)[C@@H](CO)N1C(=O)C1CC1 | 72*
CC(C)NC(=O)N(C)C[C@H]1Oc2c(N)cccc2C(=O)N(C)C[C@H]1C | -4
c1ccc(OCCNc2ccn3nc(-c4ccccc4)cc3n2)cc1 | -62
O=C1C[C@@H](c2ccccc2)C(=O)N[C@@H](c2ccccc2)C/C=C\C[C@H](c2ccccc2)N1 | -10[25 µM]
COCC(=O)N(C[C@@H]1N[C@H](CO)[C@H]1c1ccc(C2=CCCC2)cc1)C(C)C | -13
COc1ccccc1CN(C)C[C@@H]1OCc2ccccc2-c2c(n(C)c3ccccc23)C(=O)N([C@@H](C)CO)C[C@@H]1C | -8[25 µM]
CCC(=O)N1CCCCN2[C@H](CO)[C@@H](c3ccc(C#Cc4ccccc4)cc3)[C@H]2C1 | 7[25 µM]
SMILES | BL2 CD40 inh
COc1ccc(-c2c[n+](CC(=O)OC3CC(C)CCC3C(C)C)c3n2CCC3)cc1 (centres undefined) | 79*
C[C@@H]1CCCCO[C@H](CN(C)Cc2ccc(C(F)(F)F)cc2)[C@H](C)CN([C@@H](C)CO)C(=O)c2cc(NS(=O)(=O)c3ccc(Cl)cc3)ccc2O1 | 31
CN1C(=O)c2cc(NC(=O)c3ccno3)ccc2OC[C@H]2O[C@@H](CC(=O)Nc3ccccc3)CC[C@@H]21 | -2[25 µM]
CN1CCN(Cc2nc3ccccc3c(=O)n2Cc2nc(-c3ccc4ccccc4c3)cs2)CC1 | 60*
CC(=NNC(=S)N1CC2CCC(CC2)C1)c1cnccn1 | 26
COc1ccc(-c2ccc3c(c2)[C@@H]2[C@@H](CCN2C(=O)Cc2ccccc2)[C@@H](CO)N3C)cc1 | 3[25 µM]
Cc1cccc(S(=O)(=O)N2C[C@H]3[C@@H](c4ccccc42)[C@@H](CO)N3C(=O)c2ccccc2)c1 | 14[25 µM]
O=C(C[C@@H]1C[C@H]2c3cc(NC(=O)NC4CCCCC4)ccc3O[C@H]2[C@@H](CO)O1)NCc1ccncc1 | 1
O=C(Cc1ccccc1)N1CC[C@@H]2[C@H](CO)Nc3ccc(-c4cccc(F)c4)cc3[C@@H]21 | -22[25 µM]

Compound activity (PubChem BioAssay)
